Experimental data from PubChem BioAssay (Tox21).
Results filed as inconclusive are left out. Active and inactive are the calls of the source. Unless noted, the call rests on the fitted dose curve.

Legend:
[1] = qHTS assay to identify small molecule antagonists of the peroxisome proliferator-activated receptor delta (PPARd) signaling pathway - cell viability counter screen (AID 743213; active means well fitted curve in the direction sought with a large enough effect in the repeat runs; an effect the other way counts as inactive or inconclusive; further: nearly all actives have a fitted effect of over 50% in size)
Summary of the method: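 Same-well viability: cells pre-incubated 5 h, dosed with compound plus 300 nM L165041, kept 17 h at 37 C, FRET substrate 2 h RT, then CellTiter-Glo 30 min RT and luminescence.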

[2] = target: Bile acid receptor (Homo sapiens) (UniProt Q96RI1); test: qHTS assay to identify small molecule antagonists of the farnesoid-X-receptor (FXR) signaling pathway (AID 743217; active means well fitted inhibition curve with a large enough effect in the signal ratio in the repeat runs, not every such curve was filed as active; the % refers to the signal ratio)
Chain of Bile acid receptor (Homo sapiens) (Q96RI1 whole entry, looked up): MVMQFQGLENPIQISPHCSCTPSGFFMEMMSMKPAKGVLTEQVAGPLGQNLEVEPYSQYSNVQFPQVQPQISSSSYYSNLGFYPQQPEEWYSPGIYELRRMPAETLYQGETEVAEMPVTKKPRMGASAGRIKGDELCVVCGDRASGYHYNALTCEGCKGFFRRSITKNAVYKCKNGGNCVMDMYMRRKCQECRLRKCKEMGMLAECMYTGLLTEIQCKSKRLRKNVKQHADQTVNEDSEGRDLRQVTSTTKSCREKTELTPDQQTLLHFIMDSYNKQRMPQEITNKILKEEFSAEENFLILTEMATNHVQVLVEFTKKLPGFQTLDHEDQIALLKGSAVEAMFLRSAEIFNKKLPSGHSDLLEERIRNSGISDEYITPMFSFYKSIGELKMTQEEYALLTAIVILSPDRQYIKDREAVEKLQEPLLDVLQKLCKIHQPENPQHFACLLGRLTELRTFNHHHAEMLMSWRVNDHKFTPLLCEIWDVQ
Summary of the method: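 FRET fluorescence after 2 h room-temperature LiveBLAzer loading gives the readout. Prior step: FXR-bla HEK 293T cells, seeded and incubated 5 h, received test compounds plus 50 uM final CDCA for 16 h at 37 °C.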

[3] = qHTS assay to identify small molecule agonists of the farnesoid-X-receptor (FXR) signaling pathway - cell viability counter screen (AID 743218; active means well fitted curve in the direction sought with a large enough effect in the repeat runs; an effect the other way counts as inactive or inconclusive; further: nearly all actives have a fitted effect of over 45% in size)
Summary of the method: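 Readout: CellTiter-Glo luminescence, 30 min RT, multiplexed after the FXR-bla FRET reading. HEK 293T FXR-UAS-bla cells received compound 5 h post-plating and were incubated 16 h at 37 C.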

[4] = target: Bile acid receptor (Homo sapiens) (UniProt Q96RI1); test: qHTS assay to identify small molecule agonists of the farnesoid-X-receptor (FXR) signaling pathway (AID 743220; active means well fitted activation curve with a large enough effect in the signal ratio in the repeat runs, not every such curve was filed as active; the % refers to the signal ratio)
Summary of the method: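 FXR-UAS-bla HEK 293T cells carrying a UAS-driven beta-lactamase reporter were plated for 5 h at 37C/5% CO2, then exposed to DMSO-dissolved Tox21 10K compounds for 16 h at 37C. A LiveBLAzer B/G FRET substrate was loaded for 2 h at room temperature before fluorescence reading.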

[5] = qHTS assay to identify small molecule antagonists of the farnesoid-X-receptor (FXR) signaling pathway - cell viability counter screen (AID 743221; active means well fitted cell-killing curve with a large enough effect in the repeat runs, not every such curve was filed as active; further: nearly all actives have a fitted effect of over 50% in size)
Summary of the method: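 Cytotoxicity counter screen run in the FXR-bla reporter wells: HEK 293T cells exposed to compound with 50 uM (final) chenodeoxycholic acid for 16 h, 37 C, then viability measured by CellTiter-Glo luminescence after 30 min, room temperature.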

[6] = target: Vitamin D3 receptor (Homo sapiens) (UniProt P11473); test: qHTS assay to identify small molecule agonists of the vitamin D receptor (VDR) signaling pathway (AID 743222)
Chain of Vitamin D3 receptor (Homo sapiens) (P11473 whole entry, looked up): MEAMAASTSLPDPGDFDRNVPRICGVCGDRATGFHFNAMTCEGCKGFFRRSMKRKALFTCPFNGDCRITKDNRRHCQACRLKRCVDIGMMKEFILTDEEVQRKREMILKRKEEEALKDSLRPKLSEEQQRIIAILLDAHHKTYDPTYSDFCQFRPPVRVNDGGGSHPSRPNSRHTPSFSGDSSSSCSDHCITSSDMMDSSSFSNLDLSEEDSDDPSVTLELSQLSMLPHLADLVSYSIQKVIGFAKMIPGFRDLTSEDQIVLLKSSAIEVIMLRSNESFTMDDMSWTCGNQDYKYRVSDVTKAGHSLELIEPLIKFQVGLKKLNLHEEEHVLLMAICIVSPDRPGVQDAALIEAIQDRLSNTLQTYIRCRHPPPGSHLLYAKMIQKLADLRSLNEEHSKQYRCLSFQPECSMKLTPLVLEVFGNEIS
Summary of the method: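 Following 4 h attachment at 37C, VDR-bla cells (2,000 per well) received DMSO-dissolved compounds or controls. After 16 h incubation, LiveBLAzer B/G FRET substrate was added and fluorescence read 2 h later at room temperature.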

[7] = target: Vitamin D3 receptor (Homo sapiens) (UniProt P11473); test: qHTS assay to identify small molecule antagonists of the vitamin D receptor (VDR) signaling pathway (AID 743223; active means well fitted inhibition curve with a large enough effect in the signal ratio in the repeat runs, not every such curve was filed as active; the % refers to the signal ratio)
Summary of the method: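 Antagonist mode: compound added to VDR-bla cells alongside agonist 1alpha,25-dihydroxyvitamin D3 (3 nM final), incubation 16 h at 37C. Read-out is LiveBLAzer FRET fluorescence, 2 h at room temperature.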

[8] = qHTS assay to identify small molecule agonists of the vitamin D receptor (VDR) signaling pathway - cell viability counter screen (AID 743224; active means well fitted curve in the direction sought with a large enough effect in the repeat runs; an effect the other way counts as inactive or inconclusive; further: series mostly up to about 63 µM; nearly all actives have a fitted effect of over 50% in size)
Summary of the method: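 In parallel with the bla FRET readout, cytotoxicity toward VDR-bla cells after 16 h compound exposure was assessed by CellTiter-Glo, with luminescence recorded after a 30 min room-temperature incubation.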

[9] = qHTS assay to identify small molecule antagonists of the vitamin D receptor (VDR) signaling pathway - cell viability counter screen (AID 743225; active means well fitted curve in the direction sought with a large enough effect in the repeat runs; an effect the other way counts as inactive or inconclusive; further: nearly all actives have a fitted effect of over 50% in size)
Summary of the method: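 Cytotoxicity counter screen read by CellTiter-Glo luminescence (30 min, room temperature) in the same wells as the VDR-bla antagonist readout. HEK 293T VDR-UAS-bla cells had 16 h at 37C with compound and 3 nM (final) 1-alpha,25-dihydroxyvitamin D3, then 2 h with FRET substrate.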

[10] = qHTS assay to identify small molecule agonists of the NFkB signaling pathway (AID 1159509; active means well fitted curve in the direction sought with a large enough effect in the signal ratio in the repeat runs, not every such curve was filed as active; the % refers to the signal ratio; further: series mostly up to about 61 µM)
Summary of the method: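 Beta-lactamase reporter assay run in quantitative high-throughput format on an NF-kB-responsive ME-180 line, with 5 hr compound treatment and a FRET-based blue/green fluorescence readout.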

[11] = qHTS assay to identify small molecule agonists of the NFkB signaling pathway - cell viability counter screen (AID 1159515); further: series mostly up to about 61 µM; nearly all actives have a fitted effect of over 55% in size
Summary of the method: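 Plate 2,000 NFkB-bla ME-180 cells/well; incubate overnight. Add compounds, 5 hr at 37 C. Add FRET substrate, 1.5 hr RT. Add CellTiter-Glo, 30 min RT; read luminescence.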

[12] = qHTS assay to identify small molecule agonists of the endoplasmic reticulum stress response signaling pathway (AID 1159516; active means well fitted activation curve with a large enough effect in the signal ratio in the repeat runs, not every such curve was filed as active; the % refers to the signal ratio)
Summary of the method: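 Beta-lactamase expression from the ER stress response element in HeLa reporter cells is quantified with the LiveBLAzer B/G FRET substrate, read at 405 nm excitation after 2 hr at room temperature, following 5 hr compound treatment at 37 C.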

[13] = qHTS assay to identify small molecule agonists of the endoplasmic reticulum stress response signaling pathway - cell viability counter screen (AID 1159517)
Summary of the method: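 Steps: seed 1,500 ESRE-bla HeLa cells per well; incubate overnight at 37 C, 5% CO2; add compounds in DMSO for 5 hr; run FRET substrate 2 hr RT; add CellTiter-Glo, wait 30 min, read luminescence.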

[14] = qHTS assay to identify small molecule antagonists of the retinoid-related orphan receptor gamma (ROR-gamma) signaling pathway - cell viability counter screen (AID 1159520; active means well fitted curve in the direction sought with a large enough effect in the repeat runs; an effect the other way counts as inactive or inconclusive; further: nearly all actives have a fitted effect of over 50% in size)
Summary of the method: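 Tet-on ROR gamma CHO cells were given compounds for 2 hr, then doxycycline hyclate at 1 uM final, and incubated 16 hr at 37 C. Viability was measured as ATP content by CellTiter-Glo luminescence.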

[15] = target: Nuclear receptor ROR-gamma (Homo sapiens) (UniProt P51449); test: qHTS assay to identify small molecule antagonists of the retinoid-related orphan receptor gamma (ROR-gamma) signaling pathway (AID 1159521; active means well fitted curve in the direction sought with a large enough effect in the repeat runs; an effect the other way counts as inactive or inconclusive)
Summary of the method: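 Antagonist read-out: drop in luminescence (ONE-Glo) from an RORE-LUC reporter in CHO cells with doxycycline-inducible ROR-gamma; 2 hr compound pretreatment, 1 uM doxycycline, 16 hr incubation at 37 C.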

[16] = qHTS assay to identify small molecule agonists of the AP-1 signaling pathway - cell viability counter screen (AID 1159525); further: nearly all actives have a fitted effect of over 55% in size
Summary of the method: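 Same-well cytotoxicity counter screen of the Tox21 10K library in ME-180 cells. The readout is ATP-dependent luminescence after 5 h compound treatment. Data are normalised to DMSO and tetra n-octyl ammonium bromide controls.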

[17] = qHTS assay to identify small molecule agonists of the AP-1 signaling pathway (AID 1159526)
[18] = target: Retinoic acid receptor RXR-alpha (Homo sapiens) (UniProt P19793); test: qHTS assay to identify small molecule agonists of the RXR signaling pathway (AID 1159527); further: nearly all actives have a fitted effect of over 35% in size
Chain of Retinoic acid receptor RXR-alpha (Homo sapiens) (P19793 whole entry, looked up): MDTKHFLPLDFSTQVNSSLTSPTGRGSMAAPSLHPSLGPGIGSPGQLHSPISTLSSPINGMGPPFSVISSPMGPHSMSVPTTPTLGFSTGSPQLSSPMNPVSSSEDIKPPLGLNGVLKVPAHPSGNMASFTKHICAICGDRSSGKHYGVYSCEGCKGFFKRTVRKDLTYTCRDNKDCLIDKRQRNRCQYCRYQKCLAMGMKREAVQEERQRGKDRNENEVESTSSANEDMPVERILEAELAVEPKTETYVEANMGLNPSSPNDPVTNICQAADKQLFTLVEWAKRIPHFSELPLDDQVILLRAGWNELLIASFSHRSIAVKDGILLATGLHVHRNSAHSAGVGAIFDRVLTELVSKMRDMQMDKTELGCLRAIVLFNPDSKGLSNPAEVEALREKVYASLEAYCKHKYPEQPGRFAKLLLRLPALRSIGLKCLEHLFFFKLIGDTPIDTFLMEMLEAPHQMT
Summary of the method: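 Agonist-mode beta-lactamase reporter assay: HEK 293T RXR-alpha-UAS-bla cells treated 16 hr at 37 C with compounds, 9-cis retinoic acid as positive control. LiveBLAzer FRET substrate, 405 nm excitation, 460/530 nm emission.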

[19] = target: Peroxisome proliferator-activated receptor delta (Homo sapiens) (UniProt Q03181); test: qHTS assay to identify small molecule antagonists of the peroxisome proliferator-activated receptor delta (PPARd) signaling pathway (AID 743215; active means well fitted inhibition curve with a large enough effect in the signal ratio in the repeat runs, not every such curve was filed as active; the % refers to the signal ratio;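 further: cells stimulated with agonist L165041 at 300 nM final during compound exposure; series mostly up to about 62 µM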)
Chain of Peroxisome proliferator-activated receptor delta (Homo sapiens) (Q03181 whole entry, looked up): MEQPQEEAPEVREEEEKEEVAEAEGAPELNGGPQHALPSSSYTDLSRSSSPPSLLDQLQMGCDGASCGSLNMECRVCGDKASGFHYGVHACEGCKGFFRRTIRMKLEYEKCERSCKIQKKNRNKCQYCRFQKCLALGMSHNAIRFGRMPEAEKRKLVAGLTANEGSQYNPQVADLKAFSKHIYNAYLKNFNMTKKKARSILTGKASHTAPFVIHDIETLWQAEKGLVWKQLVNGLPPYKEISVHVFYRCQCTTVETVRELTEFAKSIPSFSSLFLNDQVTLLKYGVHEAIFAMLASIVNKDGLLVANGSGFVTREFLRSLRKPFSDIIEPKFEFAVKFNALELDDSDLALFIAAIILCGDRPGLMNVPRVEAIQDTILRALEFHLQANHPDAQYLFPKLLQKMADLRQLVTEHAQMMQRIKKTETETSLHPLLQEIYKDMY
Summary of the method: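 Fluorescence from cleaved LiveBLAzer B/G FRET substrate (2 h, room temperature) reports PPARd-driven beta-lactamase in HEK293H UAS-bla cells. Cells had been treated 17 h at 37 C with compound plus 300 nM final L165041.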

[20] = target: Peroxisome proliferator-activated receptor delta (Homo sapiens) (UniProt Q03181); test: qHTS assay to identify small molecule agonists of the peroxisome proliferator-activated receptor delta (PPARd) signaling pathway (AID 743212)
Summary of the method: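 Read-out: beta-lactamase FRET fluorescence after 2 h room-temperature incubation with LiveBLAzer B/G substrate. Cells were HEK293H carrying a UAS-bla reporter for PPARd, treated at 37 C with DMSO-dissolved compounds.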

Measured: Potency

CCCN(CCC)S(=O)(=O)c1ccc(C(=O)O)cc1
inactive: [1] | [2] | [3] | [4] | [5] | [6] | [7] | [8] | [9] | [10] | [11] | [12] | [13] | [14] | [15] | [16] | [17] | [18]

Nc1ccc(S(=O)(=O)c2ccc(N)cc2)cc1
inactive: [1] | [2] | [3] | [4] | [5] | [8] | [9] | [10] | [11] | [12] | [13] | [14] | [15] | [16] | [17] | [18]

CCCNC(=O)NS(=O)(=O)c1ccc(Cl)cc1
inactive: [1] | [19] | [3] | [5] | [6] | [7] | [8] | [9] | [10] | [11] | [12] | [13] | [14] | [15] | [16] | [17] | [18]

O=C(O)CCC(=O)O
inactive: [1] | [2] | [3] | [4] | [5] | [6] | [7] | [8] | [9] | [10] | [11] | [12] | [13] | [14] | [15] | [16] | [17] | [18]

Cc1ccc(S(=O)(=O)NC(=O)NN2CCCCCC2)cc1
inactive: [20] | [1] | [3] | [5] | [6] | [7] | [8] | [9] | [10] | [11] | [12] | [13] | [14] | [15] | [16] | [17] | [18]

Nc1ccc(C(=O)O)cc1
inactive: [1] | [2] | [3] | [4] | [5] | [8] | [9] | [10] | [11] | [12] | [13] | [14] | [15] | [16] | [17] | [18]

COc1ccc2[nH]cc(CCNC(C)=O)c2c1
inactive: [1] | [2] | [3] | [4] | [5] | [6] | [7] | [8] | [9] | [10] | [11] | [12] | [13] | [14] | [15] | [16] | [17] | [18]

NC(=O)c1cnccn1
inactive: [1] | [3] | [5] | [6] | [7] | [8] | [9] | [10] | [11] | [12] | [13] | [14] | [15] | [16] | [17] | [18]

CCCCOC(=O)CC(CC(=O)OCCCC)(OC(C)=O)C(=O)OCCCC
inactive: [1] | [2] | [3] | [4] | [5] | [6] | [7] | [8] | [9] | [10] | [11] | [12] | [13] | [14] | [15] | [16] | [17] | [18]
